KB-3-1 cytotox: kills parental KB-3-1 adenocarcinoma cells; KB-3-1 viability, CellTiter-Glo ATP luminescence, 72 h; Potency, µM (series often up to 46.1 µM), usual class: cytotoxic; actives 1.4% (n = 400,000); AID 1347075; further: nearly all actives have a fitted effect of over 60% in size
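Parental KB-3-1 viability, qHTS format: 72 h compound exposure, 37 °C; CellTiter-Glo; media-only wells and DMSO plates as controls; concentration-effect fits on corrected data.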
HT1080 IDH1KD tx: HT-1080 IDH1 knockdown cell toxicity (counter line); Potency, µM (doses to about 46.1 µM), usual class: cytotoxic; AID 686971; actives 2% (n = 360,000); HT-1080 IDH1 knockdown viability, ATP luminescence, 48 h
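Cytotoxicity counter-line: IDH1KD HT-1080, 48 h, CellTiter-Glo. Curves classed by r2, magnitude and activity.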
KB-V1 MDR tox: KB-V1 MDR subline cytotoxicity; Potency, µM (highest dose often 46.1 µM), usual class: cytotoxic; AID 1347076; KB-V1 MDR cells viability, CellTiter-Glo, 72 h; actives 3.4% (n = 400,000); further: nearly all actives have a fitted effect of over 60% in size
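KB-V1 cells (P-gp-expressing MDR subline of KB-3-1) in phenol-red-free DMEM with 10% FBS were exposed to library compounds over a concentration series for 72 h at 37 degrees C. Viability read by CellTiter-Glo luminescence; concentration-effect curves fitted after normalization.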
HT1080-NT tox: kills 2HG-producing HT-1080-NT fibrosarcoma cells. HT-1080-NT fibrosarcoma viability, CellTiter-Glo ATP luminescence, 48 h. Potency, µM (highest dose often 46.1 µM), actives largely listed as cytotoxic. actives 1.6% (n = 360,000);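 further: NT is the 2HG producing partner of a matched IDH1 knockdown line; nearly all actives have a fitted effect of over 55% in size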
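750 cells/well, RPMI + 5% FBS; 2 h settle, compound pin-transfer, 48 h at 37 degrees C. CellTiter-Glo 10 min RT, luminescence. Normalized to DMSO and media-only wells.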
A number is an active result; 0 = inactive; ? = inconclusive; - = not tested or not shown; ! = a repeat was not active; [ ] = remark or other dose. A selection: hits, their analogues and other compounds. The true share with any hit is near 5.7%. The call rests on the fitted dose curve; in most records, active means well fitted curve in the direction sought with a large enough effect; inconclusive means small, poorly fitted or top-dose-only effect, or another doubt; inactive means no such curve, though single readings can be large; an effect the other way counts as inactive or inconclusive.

SMILES | KB-3-1 cytotox | HT1080 IDH1KD tx | KB-V1 MDR tox | HT1080-NT tox
O=C(Oc1ccccc1/C=C\C(=O)c1cc2ccccc2o1)c1ccccc1 | 0 | ? | 0 | ?
Cc1oc(-c2ccccc2F)nc1CN1CCC(C(=O)NC2CCCCCCC2)CC1 | 0 | 0 | 12µM | 0
CCc1ccc(NC(=S)NC2CC3CCCC(C2)N3Cc2cccs2)cc1 (stereo unspecified) | 0 | ? | 18µM | ?
Cc1oc2ccc(OS(C)(=O)=O)cc2c1C(=O)OC(C)C | 0 | 0 | 13µM | 0
CCOC(=O)[C@]12CCCC=C1N(Cc1ccc3c(c1)OCO3)C(=O)[C@H](CC(=O)NCCc1ccccc1OC)C2 | ? | 0 | 23µM | ?
CCS(=O)(=O)N1CCc2cc(C(=O)Nc3cc(OC)c(Cl)cc3OC)ccc21 | 0 | - | 0 | -
CN(C)CCCNC(=S)Nc1ccc(-c2ccccc2)cc1 | 0 | ? | 0 | 21µM
CCC1=Nc2cc(C(=O)NCCc3ccccc3)ccc2Sc2ccc(Cl)cc21 | 10µM | - | 0 | -
CCOC(=O)Nc1nc2ccc(Cn3cccc3)cc2[nH]1 | 0.581µM | ? | 1.16µM | 3.26µM
COc1ccc(-c2cc(C(=O)NCC3CCCO3)c3ccccc3n2)cc1 (stereo unspecified) | 0 | 0 | 0 | 0
Oc1cccc(C(Nc2nccs2)c2ccc3cccnc3c2O)c1 (stereo unspecified) | 3.26µM | 18.4µM | ? | 29.1µM
CCCCN(CC)C(=O)Nc1ccc2c(c1)N(C)C(=O)c1ccccc1S2 | 0 | - | 0 | -
Cc1ccc(S(=O)(=O)/N=C(/Nc2ccc([N+](=O)[O-])cc2)c2ccccc2)cc1 | ? | 0 | ? | 0
CN1C(=O)C2(NCCc3c2[nH]c2ccccc32)c2ccccc21 (stereo unspecified) | 0 | 0 | 0 | 0
CCCCC1S/C(=N/N=C/c2ccc(OC)cc2)N(Cc2ccc(OC)cc2)C1=O (stereo unspecified) | 0 | 0 | 8.2µM | 0
CCc1ccc(-c2cc(C)no2)cc1S(=O)(=O)N1CCOc2ccccc21 | 0 | ? | 21µM | ?
O=C1OC(Nc2nc(-c3ccc(F)cc3)cs2)c2ccccc21 (stereo unspecified) | 0 | 23µM | ? | ?
COc1ccc(NC(=O)C(=O)N2N=C(C(C)C)CC2(O)C(F)(F)F)cc1 (stereo unspecified) | 0 | 8.9µM | 0 | ?
CCOc1cc(CNCCO)cc(Br)c1OCc1cccs1 | 0 | 11µM | 0 | ?
COC(=O)[C@@]12C[C@@H](CC(=O)NCC34CC5CC(CC(C5)C3)C4)C(=O)N(Cc3ccccc3)C1=CCC(C)(C)C2 | ? | ? | 23.1µM | ?
CCCSc1nnc(Sc2nnnn2-c2ccccc2)s1 | 5.17µM | 23.1µM | 13µM | 16.4µM
Cc1cccc(C(=O)NCC(=O)OCC(=O)c2ccc3ccccc3c2)c1 | 0 | - | 0 | -
CCCCC(=O)NC(c1ccc(C(C)C)cc1)c1ccc2cccnc2c1O (stereo unspecified) | ? | ? | 0 | ?
COc1ccc(NC(=O)c2sc(=O)n(Cc3ccc(F)c(Cl)c3)c2C)cc1OC | 4.61µM | ? | ? | 0
COc1ccc(NC(=O)COc2ccccc2Cc2ccccc2)cc1S(N)(=O)=O | 16µM | 0 | 10µM | 0
SMILES | KB-3-1 cytotox | HT1080 IDH1KD tx | KB-V1 MDR tox | HT1080-NT tox
Cc1nn(C)c2c1c(C(F)(F)F)cc(=O)n2CC(=O)N1CCC(C)CC1 | 0 | - | 0 | -
C=CCn1c(COc2ccccc2F)nnc1SCC(=O)c1c[nH]c2ccccc12 | ? | 0 | 13µM | 0
CCOc1ccc(N(CC(=O)Nc2ccc(C)cc2)S(=O)(=O)c2c(C)noc2C)cc1 | ? | 0 | ? | 0
Cn1c(CN2CCOCC2)nc2cc(NC(=O)COc3ccccc3)ccc21 | 0 | 0 | 16µM | 0
COc1cc(OC)cc(C(=O)Nc2nc(CC(=O)NCc3ccccc3OC)cs2)c1 | 0 | 0 | 16.4µM | 0
Cc1nc(SCC(=O)N(CC(C)C)C2CCS(=O)(=O)C2)c2c(C)c(C)sc2n1 (stereo unspecified) | ? | 0 | 3.7µM | 0
Cc1nn(CCCC(=O)Nc2cc(Oc3ccccc3)cc([N+](=O)[O-])c2)c(C)c1[N+](=O)[O-] | ? | 0 | 8.2µM | 0
COC(=O)CC1(C(=O)OC)Oc2ccc(Br)cc2C(=O)N1c1cccc(Cl)c1Cl (stereo unspecified) | ? | ? | 5.17µM | 20.6µM
CCCCCCCCCC[n+]1cccc2cc(Cl)ccc21 | 5.2µM | - | 0 | -
CCn1cc2nc(SCc3cccc(OC)c3)n(Cc3ccc(Cl)cc3)c(=O)c2n1 | 0 | - | 0 | -
CCN(c1cccc(C)c1)c1ncnc2c1cnn2-c1cccc(Cl)c1 | 0 | - | 0 | -
COCCNc1c2c(nc3c(-c4ccccc4)c(C)nn13)CCCC2 | 0 | ? | ? | ?
O=C(Nc1nc(-c2ccccn2)cs1)c1ccc(Br)s1 | 0 | 1.41µM | 1.3µM | 2µM
C=CCN(c1ccccc1)S(=O)(=O)c1cccc(C(=O)NCc2ccco2)c1 | 0 | ? | 18µM | ?
Cn1ncc2c(Nc3ccc(Cl)c(Cl)c3)ncnc21 | 0 | 0 | 0 | 0
O=C(NCc1ccccc1Cl)c1ccc(NC(=O)N2CCSc3ncccc32)cc1 | 0 | - | ? | -
CCN(CC)S(=O)(=O)c1ccc2c(c1)nc(CCC(=O)Nc1ccc3c(c1)OCO3)n2C | 0 | 0 | 0 | 0
CCCC1=Nc2cc(C(=O)NCCc3ccc(OC)cc3OC)ccc2Sc2ccccc21 | ? | - | 0 | -
N=c1ccn(Cc2ccc(Cl)cc2)cc1 | 4.6µM | 0 | 0 | 0
O=C(NCc1ccco1)C12CC3CC(C1)CC(C(=O)NCc1ccco1)(C3)C2 | 0 | 0 | 21µM | 0
O=C(Oc1ccc(NC2=C(Cl)C(=O)c3ccccc3C2=O)cc1)c1ccc([N+](=O)[O-])cc1 | 0 | 0 | 0 | 0
COCCOCCn1c(/C=C/c2ccccc2)nc2ccccc21 | 0 | ? | ? | ?
Cc1cc(N2CCN(c3nc4ccccc4s3)CC2)n2ncnc2n1 | 2.6µM | ? | 1µM | ?
Cc1ccc(NC(=O)CSc2nnc3nc(C)cc(C)n23)cc1 | 0 | - | 0 | -
COc1cccc(S(=O)(=O)N(C)C[C@H]2Oc3cc(Br)ccc3S(=O)(=O)N([C@@H](C)CO)C[C@H]2C)c1 | 0 | 0 | 9.2µM | 0
SMILES | KB-3-1 cytotox | HT1080 IDH1KD tx | KB-V1 MDR tox | HT1080-NT tox
COc1ccc(CC(=O)Nc2ccc(S(=O)(=O)N(C)C3CCN(C)CC3)cc2)cc1 | 0 | 0 | 0 | 0[9.24 µM]
COc1ccccc1C(C)NCC(=O)c1c(C)[nH]c2ccccc12 (stereo unspecified) | 0 | - | 0 | -
C/C(=N\OC(=O)c1c(-c2c(F)cccc2Cl)noc1C)c1nccs1 | 0 | 0 | 0 | 0
O=S(=O)(c1ccc(Br)cc1)N1CCN(c2nc(-c3cccs3)nc3ccccc23)CC1 | 0 | - | 0 | -
CN(C)CCNc1cc(N2CCN(C)CC2)ncn1 | 0 | - | 0 | -
CCOC(=O)Nc1cccc(OCC(=O)Nc2ccccc2OCC)c1 | 0 | 0 | 6.51µM | 0
CN(C)c1nc(OCCNC(=O)COc2ccccc2Cl)nc(N(C)C)n1 | 0 | 0 | 1.6µM | 0

High-throughput results as filed in PubChem.
